16 compounds from PubChem BioAssay AID492949 (National Center for Advancing Translational Sciences (NCATS), 2010) can be followed below.

Results filed as inconclusive are left out. Active and inactive are the calls of the source. The call rests on the fitted dose curve; in most records, active means well fitted activation curve with a large enough effect; inconclusive means small, poorly fitted or top-dose-only effect; inactive means no such curve, though single readings can be large or run the other way.
Potency means the concentration at half of the fitted maximal effect.

The target in this test is Relaxin receptor 1 (Homo sapiens) (UniProt Q9HBX9). The test is described as follows: qHTS Assay for Agonists of the Relaxin Receptor RXFP1: THP1 Hit Validation. Further: nearly all actives have a fitted effect of over 60% in size.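 On activation: 0% = buffer alone basal and 100% = 29 nM porcine relaxin.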 The conditions noted are these: THP1-RXFP1 cells, cAMP TR-FRET, 30 min; series mostly up to 115 µM; activation: at the top concentration. In a few lines: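 RXFP1-THP1 cells, 2000/well, + Ro 20174 (PDE4 inhib.); cpd 30 min 37C. Lysis + cAMP-d2/anti-cAMP cryptate, 30 min RT, HTRF 665/615. Norm: buffer vs 29 nM porcine relaxin; Hill EC50.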
Chain of Relaxin receptor 1 (Homo sapiens) (Q9HBX9 whole entry, looked up): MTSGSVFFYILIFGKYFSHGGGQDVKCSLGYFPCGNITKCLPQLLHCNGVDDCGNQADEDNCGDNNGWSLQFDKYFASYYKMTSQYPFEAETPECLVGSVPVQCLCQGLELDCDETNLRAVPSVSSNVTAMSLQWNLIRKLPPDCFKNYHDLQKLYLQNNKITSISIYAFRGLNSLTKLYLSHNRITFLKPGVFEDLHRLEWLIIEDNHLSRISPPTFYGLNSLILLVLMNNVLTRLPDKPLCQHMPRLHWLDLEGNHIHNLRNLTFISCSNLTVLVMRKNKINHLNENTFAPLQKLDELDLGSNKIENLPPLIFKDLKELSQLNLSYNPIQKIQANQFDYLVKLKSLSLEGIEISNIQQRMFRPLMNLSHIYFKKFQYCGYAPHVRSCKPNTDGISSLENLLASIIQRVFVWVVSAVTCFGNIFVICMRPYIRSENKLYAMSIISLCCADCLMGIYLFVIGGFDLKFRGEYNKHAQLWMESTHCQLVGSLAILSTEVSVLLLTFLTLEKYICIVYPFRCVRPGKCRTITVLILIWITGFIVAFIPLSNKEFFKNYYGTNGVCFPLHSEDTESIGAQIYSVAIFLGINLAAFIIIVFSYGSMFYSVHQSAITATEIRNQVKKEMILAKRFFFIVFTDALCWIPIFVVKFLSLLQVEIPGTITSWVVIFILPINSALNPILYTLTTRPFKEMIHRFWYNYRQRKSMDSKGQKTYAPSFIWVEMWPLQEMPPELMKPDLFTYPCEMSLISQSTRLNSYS
As to `O=C(O)c1ccc(N=C2NC(=O)C(CO)(CO)S2)cc1`, the “activation” value is 28.2% (inactive). Regarding `CC(=O)c1c(C)[nH]c(C(=O)OCc2cc(=O)n3cc(Br)ccc3n2)c1C`, the Potency was 8.68 µM (active). `CCN(CC)C(=O)c1cc(Cl)ccc1NC(=O)c1ccco1`: the “activation” value is -2.97% [at 125 µM] (inactive). Take `CCNc1nc(NCC)nc(N(C)/N=C/c2ccco2)n1`: the “activation” value is -2.12% (inactive).

Turning to `CCc1cc2c(=O)nc3n(c2s1)Cc1ccccc1/C3=C(/O)c1cccc([N+](=O)[O-])c1`, the Potency is 0.87 µM (active). Turning to `COC(=O)c1sc(N2C(=O)C(O)=C(C(=O)c3ccc(C)o3)C2c2ccc(F)cc2)nc1C` (stereo unspecified), the Potency is 2.75 µM (active). Same read-out and setting: under `CCOC(=O)CNC(=O)CSc1nc2c(C)cccc2cc1CC` stands 19.4 µM (active); under `Cn1c(=O)c(C(=O)COc2ccc(C#N)cc2)c(N)n(Cc2ccccc2)c1=O`, 8.7 µM (active). Turning to `COc1ccc(CC(=O)N/N=C/c2cccnc2)cc1OC`, the “activation” value was -3.65% (inactive). As for `COc1ccc(S(=O)(=O)N2CCOCC2)cc1NC(=O)CSc1nnc2ccccn12`, the Potency is 6.9 µM (active). For `O=C(Nc1ccccc1C(=O)NC1CCCCC1)c1ccco1`, the “activation” value is 3.46% [at 125 µM] (inactive). Same read-out and setting: under `CN(C)c1ccc(C(=S)N2CCN(S(=O)(=O)c3ccccc3)CC2)cc1` stands -2.5% (inactive). For the compound `Brc1ccc(-c2nn3c(-c4ccco4)nnc3s2)o1`, the Potency was 17.3 µM (active).

`CN(C)S(=O)(=O)c1cccc(COc2ncnc3c(Cl)cc(Cl)cc23)c1`: the Potency is 5.49 µM (active). `O=C(O)CSc1ccnc2cc(Cl)ccc12`: the Potency was 21.8 µM (active).

As for `CCC(=O)Nc1ccc(NC(=O)CSc2nc3c(c(=O)n(C)c(=O)n3C)n2CC)cc1`, the Potency is 43.6 µM (active).
